Experimental data as given in PubChem BioAssay (NCI).
About 83,000 compounds went through this panel and 20% of them were active in at least one assay; those are over-represented in the sample as a whole.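 Activity criterion: percent growth below 10, measured after cells in 96-well plates were exposed to a single compound concentration for 48 hours.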 Activity calls are given as the source filed them.

The molecules below were run on NCI/ADR-RES ovarian (assay: NCI-60 one-dose screen, 48 h (100 = growth as untreated, 0 = no growth, -100 = all killed)). Settings: 10 µM unless noted.

SMILES	growth
Cn1cnc([N+](=O)[O-])c1N1c2ccncc2Sc2ccncc21	97.1% (inactive)
O=C(Nc1ccccc1F)Nc1ccccc1Cl	88.9% (inactive)
COc1cc(/C=C/C(=O)c2ccc(Oc3ncnc4ccccc34)cc2)cc(OC)c1OC	70.3% (inactive)
COc1ccc(/C=C2\CS(=O)(=O)C/C(=C\c3ccc(OC)cc3)C2=O)cc1	10.5% (inactive)
CC(NCCC(c1ccccc1)c1ccccc1)c1ccccc1 (stereo not given)	79.1% (inactive)
O=C(/C=C/c1ccco1)c1cccc(Nc2nc(Nc3ccccc3)nc(Nc3ccccc3)n2)c1	75.5% (inactive)
Cc1cc(NCCN(C(C)C)C(C)C)nc(/N=C(\N)Nc2ccc(Cl)c(C(F)(F)F)c2)n1	-41.1% (active)
O=S1(=O)N(CCNc2nccc(-c3c(-c4cccc(O)c4)nc4sccn34)n2)CCN1Cc1ccccc1	74% (inactive)
Clc1ccc(CN2COc3c(ccc4cccnc34)C2)cc1Cl	-19% (active)
CCC(C)Nc1ccc(N)cc1 (stereo not given)	70.6% (inactive)
CC1(C)N=C(N)N=C(N)N1c1ccc(OCC(=O)Nc2ccccc2)c(Cl)c1	102% (inactive)
COc1ccc2c(c1)C(=O)/C(=C/c1ccc(OCC(=O)c3ccc(Cl)cc3)cc1)O2	98.8% (inactive)
Cc1cccc(NC(=O)CCc2ccc(N3C(N)=NC(N)=NC3(C)C)cc2)c1	95.6% (inactive)
CCn1c(SC)nnc1-c1cc2c([nH]c3ccccc32)c(-c2cccc(O)c2)n1	8.9% (active)
CC(=O)N1N=C2N(Cc3ccccc3)C(=O)c3c(sc4c3CCCC4)N2C1c1cn(-c2ccccc2)nc1-c1ccc(Cl)cc1 (stereo not given)	100% (inactive)
